# Compounds with a hit are over-represented: about 19% of the library has one in this group of screens.
# SARS PLpro yeast: SARS-CoV PLP inhibition in yeast. S. cerevisiae expressing SARS-CoV PLpro, growth rescue. Potency, µM (titrated, usually from 32.9 µM), for inactives: at the top dose activity, positive = growth rescue, most hits filed as activators. actives 0.19% (n = 330,000); calls by dose curve; note: potency is the fitted concentration of half-maximal effect; 0% is about no effect; nearly all actives have a fitted effect of over 55% in size
# Cycloheximide cs: counter-screen for Shiga toxin inhibitors: cycloheximide protein synthesis inhibition. cell reporter, cycloheximide protein synthesis inhibition counterscreen. AID 2314. max response, %. actives 12% (n = 300,000); in the data active = max response mostly above about 13%, no sharp cut-off; inactive = mostly below about 14%; note: read at 38.3 µM for the half of the compounds with a filed dose; 0% is about no effect
# Pf growth 96h: inhibits malaria parasite growth, 96 h; P. falciparum luciferase reporter growth, 96 h; Potency, µM (top dose mostly 28.7 µM), for the others: at the highest dose activity change, negative = inhibition, hits mostly inhibitors; actives 6.9% (n = 320,000); note: potency is the fitted concentration of half-maximal effect; % is set by controls: 0 for no effect and ±100 for the full control effect
#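 Plates of compound plus infected erythrocytes (2% hematocrit, 0.05% parasitemia final) incubate 96 hours, 37 C, 5% CO2. Detection reagent added; reduced luminescence from the parasites' luciferase reporter flags inhibition.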
# AMA1 RON2 block: AMA1-RON2 (P. falciparum) interaction inhibition; AlphaScreen AMA1-biotinylated RON2 peptide binding; Potency, µM (doses to about 58.2 µM), for inactives: at the highest dose activity change, negative = inhibition, actives largely listed as inhibitors; actives 0.2% (n = 360,000); AID 720542;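 note: potency is the fitted concentration of half-maximal effect; 0% = vehicle wells and -100% = peptide control; nearly all actives have a fitted effect of over 45% in size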
#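 AMA1 (3D7) with his tag at 25 nM final met compounds first, then biotinylated RON2 peptide at 25 nM; detection used donor plus acceptor beads, 10 µg/mL apiece, read by AlphaScreen after 30 min at room temperature.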
# Shiga toxin inh: Shiga toxin inhibition. Vero cells, Shiga toxin protein synthesis inhibition reporter. inhibition, % at 38.7 µM. actives 9.2% (n = 290,000); in the data active = inhibition mostly above about 28%, no sharp cut-off; inactive = mostly below about 43%; note: 0% is about no effect
# Pf growth 48h: P. falciparum growth inhibition at 48 hours (one generation); P. falciparum luciferase growth in erythrocytes, 48 h; Potency, µM (doses to about 28.7 µM), inactives show at the highest dose activity change, negative = inhibition, actives largely listed as inhibitors; actives 5.9% (n = 310,000); AID 504832; note: potency is the fitted concentration of half-maximal effect; % is set by controls: 0 for no effect and ±100 for the full control effect
#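 Compounds are pin-transferred into medium, infected erythrocytes (2% hematocrit, 0.1% parasitemia final) are added, and plates sit one parasite generation at 37 C in 5% CO2. Detection reagent is then added and luminescence measured.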
# An asterisk follows results filed as active; i = inactive; ? = inconclusive; . = not tested or not shown; [ ] = dose if it differs, or a comment. Unless noted, calls come from the whole dose curve; as a rule, active = well fitted curve in the direction sought with a large enough effect; inconclusive = small, poorly fitted or top-dose-only effect, or another doubt; inactive = no such curve, though single readings can be large; an effect the other way counts as inactive or inconclusive.
SMILES,SARS PLpro yeast,Cycloheximide cs,Pf growth 96h,AMA1 RON2 block,Shiga toxin inh,Pf growth 48h
O=C(CNc1cccc(S(=O)(=O)N2CCCCC2)c1)Nc1cccc(F)c1,2%,.,2.3µM*,-4%,.,2.9µM*
COCCCN(C(=O)CCOc1ccc(C(C)(C)C)cc1)c1c(N)n(Cc2ccccc2)c(=O)[nH]c1=O,-5%,.,?,0%,.,13µM*
CSc1nsc(/C=C/Nc2ccc(C)c(C)c2)c1C#N,-1%,28,?,9%,45*,?
Cc1cc(C(=O)N[C@@H](c2ccccc2)[C@]2(C)C[C@H]2[C@@H](C)C(=O)Nc2ccc3ccccc3c2)no1,?,-2,?,-2%,24,-1%
Cc1ccc(S(=O)(=O)CCC(=O)OCc2cc(=O)oc3cc(C)ccc23)cc1,2%,.,.,-9%,.,.
O=C(COc1ccc(Cl)cc1[N+](=O)[O-])NC1CCCCC1,0%,24*,-9%,-7%,71*,111%
O=C(N/N=C/c1cccc(OCc2ccccc2)c1)c1ccc(Br)cc1,24%,7,-6%,-1%,13,-14%
COC(=O)c1ccc(COC(=O)CNC(=O)CNC(=O)c2ccc(OC)cc2)cc1,.,.,.,-1%,.,.
CN(C)CCNCCCNc1c2ccccc2nc2cccc([N+](=O)[O-])c12,.,.,.,25%,.,.
COc1cc(/C=C2/C(=N)N3N=C(CC(=O)N4CCOCC4)SC3=NC2=O)ccc1OCc1ccccc1F,.,26*,4%,22%,43,-12%
COCC(=O)NCc1ccc2c(c1)cc(C)n2C,-6%,1,4.7µM*,-20%,-10,-5%
CCCC(O)(c1ccccc1)C(CN1CCOCC1)c1ccccc1 (stereo not drawn),1%,-3,?,-3%,2,.
CCOC(=O)C1(C)CCN1C(=O)c1cncc(Br)c1 (stereo not drawn),.,.,.,1%,.,.
COC(=O)[C@@]12OC[C@]34[C@H]([C@@H](O)[C@@H]1O)[C@@]1(C)C(=O)C(O[C@@H]5OC(CO)[C@@H](O)[C@@H](O)[C@@H]5O)=C[C@@H](C)[C@@H]1C[C@H]3OC(=O)[C@H](OC(=O)/C=C(\C)C(C)(C)OC(C)=O)[C@@H]24 (stereo partly drawn),1%,.,4.7µM*,24%,.,2.6µM*
O=C(CN1C(=O)NC2(CCCCC2)C1=O)Nc1ccccc1N1CCCCC1,0%,.,?,19%,.,?
Oc1cccc(Nc2nc(N3CCOCC3)nc(N3CCOCC3)n2)c1,-8%,-4,?,0%,-10,12µM*
Cc1ccc(NC(=O)Cc2ccccc2Cl)cc1S(=O)(=O)N(C)C,17%,5,?,-12%,-2,0%
CC(C)(C)c1cc(N2CCOCC2)n2ncc(-c3ccccc3)c2n1,4%,8,-20%,23%,12,.
Cc1csc(NC(=O)CSc2nccn2C)n1,-9%,29*,-3%,10%,30,77%
O=C(NCc1ccco1)c1ccc2c(c1)C(=O)N(Cc1ccccc1)C2=O,-2%,-1,21%,5%,3,0%
O=C1C2C(C(=O)N1Cc1cccnc1)C1C=CC2C12CC2 (stereo not drawn),4%,-1,-6%,?,-9,3%
O=C(NCc1ccccc1)C1CC(=O)N(C2CCCCC2)C1 (stereo not drawn),.,-1,-24%,-8%,-3,1%
Cc1noc(NS(=O)(=O)c2ccc(N/C=C/C(=O)c3ccc(F)cc3)cc2)c1C,-1%,33*,-26%,0%,69*,91%
Cc1ccc(Nc2ncnc3ccccc23)cc1,-1%,62*,3%,-3%,119*,148%
Nc1ccc(NC(=O)NC2CCCCC2)cc1[N+](=O)[O-],0%,33*,136%,1%,65*,131%
SMILES,SARS PLpro yeast,Cycloheximide cs,Pf growth 96h,AMA1 RON2 block,Shiga toxin inh,Pf growth 48h
O=C1C2C3C=CC(C3)C2C(=O)N1c1ccc2c(c1)OCO2 (stereo not drawn),1%,6,-14%,-5%,4,2%
O=[N+]([O-])c1cccc(S(=O)(=O)c2ccc(NCCO)c([N+](=O)[O-])c2)c1,-1%,-2,42%,8%,-7,?
CCCCCCCCCCCCCC(=O)NO,.,.,.,35%,.,.
Cn1c(SCC(=O)NNC(=O)c2ccccc2)nnc1C(F)(F)F,6%,.,-19%,16%,.,8%
CCOC(=O)c1cc(NC(=O)N2CCCc3ccccc32)c(C)nc1C,0%,20*,25%,-3%,43,51%
CC(=O)c1ccc(NC(=O)C2Cc3ccccc3CN2C(=O)c2ccccc2)cc1 (stereo not drawn),-3%,11*,15µM*,-6%,41*,-21%
Cc1cc(C)c(C(=O)CSc2nnc(-c3ccccc3Br)o2)cc1C,-2%,-3,?,-6%,6,13%
COc1ccccc1-c1nnc(SCC(=O)N2CCCCC2)o1,4%,23*,?,0%,22,-2%
COc1cccc(CN(c2ccc3c(c2)CCC3)S(=O)(=O)c2ccc(-n3cnnn3)c(OC)c2)c1,-3%,-3,?,-2%,-6,?
Cc1csc(NC(=O)c2ccc(C)c(S(=O)(=O)N3CCCCC3)c2)n1,-1%,2,4.1µM*,-12%,3,3.3µM*
Cn1c(N)c(C(=O)CSc2nnc(-c3c[nH]c4ccccc34)n2C2CC2)c(=O)[nH]c1=O,0%,.,6.6µM*,-18%,.,?
CCOC(=O)N1CCN(C(=O)c2cc(COc3ccc4ncccc4c3)on2)CC1,0%,-2,i,12%,-8,?
CN(C)c1ccc(NC(=O)CCN2C(=O)c3cccc([N+](=O)[O-])c3C2=O)cc1,-6%,16*,12µM*,4%,23,50%
Cc1cc(S(=O)(=O)NCc2ccccc2)ccc1OCC(=O)NCc1ccncc1,-1%,49*,?,-15%,80*,?
COc1ccccc1/C=N/Nc1cc(C)nc(N2CCOCC2)n1,1%,24*,?,-12%,22,?
COc1ccccc1/C=C/C(=O)Nc1ccc2c(c1)CCC2,-24%,35*,-55%,-9%,34*,-27%
O=C(Cc1cccs1)N=Nc1c(O)[nH]c2ccc(Br)cc12,-1%,-2,48%,-11%,-4,5%
CCN(CC)S(=O)(=O)c1ccc(-c2nnc(SCc3nnc(-c4ccccc4)o3)o2)cc1,-4%,-6,3.7µM*,5%,-15,0%
Cc1ccccc1/C=N\NC(=O)c1csnn1,-10%,60*,-4%,11%,112*,64%
Cc1cccc(NS(=O)(=O)c2cccc(C(=O)NCCCN3CCOCC3)c2)c1,-7%,.,-5%,25%,.,-23%
Cc1ccc(-c2csc(NC(=O)CCNC(=O)c3ccco3)n2)cc1,-1%,20*,?,-2%,43*,?
S=C(NCCC1=CCCCC1)NCc1ccco1,-1%,23*,28%,1%,47*,18%
CCCc1nc2ccccc2c(=O)n1/N=C/c1c(C)[nH]n(-c2ccc(C)cc2)c1=O,1%,9,3.7µM*,3%,11,-29%

# From PubChem BioAssay
